Laboratory results reported in PubChem BioAssay (NCATS).
Inconclusive results are not listed. Where a call stands in place of a potency, no number is given. The source made the active and inactive calls. Calls come from the whole dose curve; as a rule, active = well fitted inhibition curve with a large enough effect; inconclusive = small, poorly fitted or top-dose-only effect; inactive = no such curve, though single readings can be large or run the other way.

What was measured:
[1] = tested on: Zika virus NS2B-NS3 protease (unlinked complex); assay: Primary screen GU Rhodamine qHTS for Zika virus inhibitors: Unlinked NS2B-NS3 protease assay (AID 1347159); settings: Recombinant ZIKV NS2B-NS3 protease, Rhodamine110 substrate fluorescence; series mostly up to 107 µM; note: nearly all actives have a fitted effect of over 60% in size
Method in brief: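 Unlinked NS2B/NS3, 25 nM; Rhod110 peptide, 1.5 microM; compounds, up to 114 microM. Reaction run 15 min at RT in 10 mM Tris-HCl pH 8.0, 0.01% Tween 20; kinetic fluorescence change fitted with a 4-parameter Hill model.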

[2] = tested on: Zika virus NS2B-NS3 protease (linked construct); assay: Primary screen NINDS Rhodamine qHTS for Zika virus inhibitors (AID 1347160); settings: purified NS2B-NS3 protease, Rhodamine110 substrate fluorescence; series mostly up to 57.1 µM; note: nearly all actives have a fitted effect of over 55% in size
Method in brief: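 Single-chain NS2B-NS3 protease, 25 nM, pH 8.0; compounds preincubated 15 min. Activity: Rhodamine110 release from 1.5 microM substrate over 15 min, room temperature, data fitted to 4-parameter Hill.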

For CC(=O)N1CCN(Cc2ccc([C@H](C)Nc3nccc(N4C(=O)OC[C@@H]4C(C)C)n3)cc2)CC1, the Potency [1] was “inactive” and the Potency [2] was “inactive”.
For COC(=O)c1cc(OC)cc(OC)c1C(=O)c1c(OC)cc2c(c1O)C1CCCC(C)(O2)O1 (centres undefined), the Potency [1] was “inactive” and the Potency [2] was “inactive”.
With COc1ncc2cc(C(=O)Nc3cc(C(=O)NCc4cccc(Cl)c4)ccc3Cl)c(=O)[nH]c2n1 the Potency [1] was “inactive” and the Potency [2] was “inactive”.
In the case of Cc1cc(Nc2ncc3cc(-c4c(Cl)cccc4Cl)c(=O)n(C)c3n2)ccc1F, the Potency [1] is reported as “inactive” and the Potency [2] is reported as “inactive”.
For C=C1C[C@@]23CCC4[C@@](C)(CCC[C@@]4(C)C(=O)OC)C2CC[C@@H]1C3 (some centres undefined), the Potency [1] was “inactive” and the Potency [2] was “inactive”.
With C=C[C@H]1[C@H](O[C@@H]2O[C@H](CO)[C@@H](O)[C@H](O)[C@H]2O)OC=C(C(=O)OC)[C@H]1C/C=C(/C=O)[C@@H]1C(C(=O)OC)=CO[C@@H](O[C@@H]2O[C@H](CO)[C@@H](O)[C@H](O)[C@H]2O)[C@@H]1C=C the Potency [1] was “inactive” and the Potency [2] was “inactive”.
With COc1ccccc1NC(=O)OCC1CCN(C(=O)OC(C)(C)C)CC1 the Potency [1] was “inactive” and the Potency [2] was “inactive”.
